ChEMBL document CHEMBL3988442, “University of Dundee, Small-Polar-MMV Screening Library” (2021)
For some assays here: Potency and affinity values are given separately.

Experiments:
Set-up in all cases: scale not given: direction of the effect not stated beside the values
[1] = molecular target: Protein translocase subunit SecA (Escherichia coli (strain K12)) (UniProt P10408); test: Assay to Identify E. coli SecA ATPase Inhibitors; assay type: functional; settings: 30 µM
[2] = molecular target: T1, Ubiquitin-activating enzyme e1, putative (Leishmania donovani (strain BPK282A1)) (UniProt E9BSI1); test: Leishmania donovani Ubiquitin Activating Enzyme (LdE1); assay type: functional; settings: 30 µM
T1 sequence (whole entry): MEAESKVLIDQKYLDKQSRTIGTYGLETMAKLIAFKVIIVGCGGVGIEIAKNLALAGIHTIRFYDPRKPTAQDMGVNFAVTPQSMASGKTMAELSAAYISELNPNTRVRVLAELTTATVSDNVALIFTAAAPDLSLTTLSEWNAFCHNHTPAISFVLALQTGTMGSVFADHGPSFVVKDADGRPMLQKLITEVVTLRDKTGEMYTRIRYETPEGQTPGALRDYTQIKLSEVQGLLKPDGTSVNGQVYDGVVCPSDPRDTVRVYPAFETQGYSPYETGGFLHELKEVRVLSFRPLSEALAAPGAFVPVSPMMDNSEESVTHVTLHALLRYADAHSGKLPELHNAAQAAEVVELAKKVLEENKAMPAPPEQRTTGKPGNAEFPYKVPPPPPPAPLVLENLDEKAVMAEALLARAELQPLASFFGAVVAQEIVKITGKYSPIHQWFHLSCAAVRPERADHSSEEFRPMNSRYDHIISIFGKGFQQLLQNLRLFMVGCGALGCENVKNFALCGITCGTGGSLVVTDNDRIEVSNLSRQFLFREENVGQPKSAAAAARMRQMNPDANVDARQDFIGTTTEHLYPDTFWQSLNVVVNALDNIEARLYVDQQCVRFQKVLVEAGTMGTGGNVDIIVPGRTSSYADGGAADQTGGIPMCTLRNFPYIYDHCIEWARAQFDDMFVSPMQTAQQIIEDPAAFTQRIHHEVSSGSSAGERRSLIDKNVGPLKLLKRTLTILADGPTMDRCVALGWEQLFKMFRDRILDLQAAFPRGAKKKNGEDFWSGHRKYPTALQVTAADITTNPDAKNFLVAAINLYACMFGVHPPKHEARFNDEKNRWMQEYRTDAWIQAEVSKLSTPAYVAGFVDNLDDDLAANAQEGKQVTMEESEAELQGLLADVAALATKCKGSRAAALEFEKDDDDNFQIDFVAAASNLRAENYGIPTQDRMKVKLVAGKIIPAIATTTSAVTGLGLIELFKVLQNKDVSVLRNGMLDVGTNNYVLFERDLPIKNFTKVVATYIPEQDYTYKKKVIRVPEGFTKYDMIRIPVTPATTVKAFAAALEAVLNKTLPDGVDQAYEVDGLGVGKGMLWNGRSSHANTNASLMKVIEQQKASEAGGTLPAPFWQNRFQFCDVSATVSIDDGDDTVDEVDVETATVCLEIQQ

[3] = molecular target: AMP-activated protein kinase, AMPK (Homo sapiens) (UniProt P54646+O43741+P54619+Q9UGJ0+Q9Y478+Q13131+Q9UGI9); test: AMP-dependent Kinase enzyme assay. An in vitro enzyme assay that detects ADP turnover that is directly proportional to AMPK activity. This uses naive AMPK that is activated during the assay with MK-8722; assay type: functional; settings: 30 µM
[4] = molecular target: Sialic acid-binding Ig-like lectin 9 (Homo sapiens) (UniProt Q9Y336); test: Hs-Siglec9 ALPHAscreen SOP 20170721; settings: 10 µM
[5] = test system: Trypanosoma cruzi; test: Trypanosoma cruzi phosphomannomutase and mannose-1-phosphate guanylyltransferase assay; assay type: functional; settings: 10 µM
[6] = molecular target: T2, Arginase-2, mitochondrial (Homo sapiens) (UniProt P78540); test: in vitro enzyme assay to detect the production of urea directly proportional to the activity of Arginase II; assay type: functional; settings: 33.3 µM; also: in the data most compounds retested in dose-response had high values
T2 sequence (whole entry): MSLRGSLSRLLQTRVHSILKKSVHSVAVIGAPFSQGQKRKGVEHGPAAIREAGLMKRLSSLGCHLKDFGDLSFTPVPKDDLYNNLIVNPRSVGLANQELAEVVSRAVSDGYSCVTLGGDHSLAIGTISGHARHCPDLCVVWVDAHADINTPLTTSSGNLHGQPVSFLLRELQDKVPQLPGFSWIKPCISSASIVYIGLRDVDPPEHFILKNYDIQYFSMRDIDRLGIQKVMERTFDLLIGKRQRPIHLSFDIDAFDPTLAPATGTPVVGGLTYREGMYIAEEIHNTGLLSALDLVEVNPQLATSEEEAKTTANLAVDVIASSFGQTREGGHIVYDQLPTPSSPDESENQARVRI

[7] = molecular target: T3, Proteasome subunit beta (Trypanosoma cruzi) (UniProt O96673); test: Trypanosoma cruzi proteasome chymotrypsin-like activity (TcProtChymo) assay.; also: in the data most compounds retested in dose-response had high values; assay type: functional; settings: 9.37 µM
T3 sequence (whole entry): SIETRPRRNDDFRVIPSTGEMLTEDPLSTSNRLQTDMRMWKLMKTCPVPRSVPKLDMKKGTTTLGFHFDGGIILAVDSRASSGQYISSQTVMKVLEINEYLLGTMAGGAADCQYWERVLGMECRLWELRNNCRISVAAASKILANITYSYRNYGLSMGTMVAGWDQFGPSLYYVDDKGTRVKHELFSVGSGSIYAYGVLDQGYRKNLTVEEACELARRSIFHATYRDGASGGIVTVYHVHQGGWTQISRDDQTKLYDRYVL

[8] = species: Homo sapiens; test: To identify inhibition of the IFN signalling (Jak-Stat) pathway via expression of an eGFP reporter gene under the control of an IFN-stimulated response element (ISRE) containing MxA promoter.; assay type: functional; settings: 30 µM
[9] = molecular target: T4, Tyrosyl-tRNA synthetase, putative (Trypanosoma cruzi (strain CL Brener)) (UniProt Q4DSP6); test: Trypanosoma cruzi tyrosyl tRNA synthetase (TcYRS) _High Tyrosine SOP; assay type: functional; settings: 30 µM; also: in the data most compounds retested in dose-response had high values
T4 sequence (whole entry): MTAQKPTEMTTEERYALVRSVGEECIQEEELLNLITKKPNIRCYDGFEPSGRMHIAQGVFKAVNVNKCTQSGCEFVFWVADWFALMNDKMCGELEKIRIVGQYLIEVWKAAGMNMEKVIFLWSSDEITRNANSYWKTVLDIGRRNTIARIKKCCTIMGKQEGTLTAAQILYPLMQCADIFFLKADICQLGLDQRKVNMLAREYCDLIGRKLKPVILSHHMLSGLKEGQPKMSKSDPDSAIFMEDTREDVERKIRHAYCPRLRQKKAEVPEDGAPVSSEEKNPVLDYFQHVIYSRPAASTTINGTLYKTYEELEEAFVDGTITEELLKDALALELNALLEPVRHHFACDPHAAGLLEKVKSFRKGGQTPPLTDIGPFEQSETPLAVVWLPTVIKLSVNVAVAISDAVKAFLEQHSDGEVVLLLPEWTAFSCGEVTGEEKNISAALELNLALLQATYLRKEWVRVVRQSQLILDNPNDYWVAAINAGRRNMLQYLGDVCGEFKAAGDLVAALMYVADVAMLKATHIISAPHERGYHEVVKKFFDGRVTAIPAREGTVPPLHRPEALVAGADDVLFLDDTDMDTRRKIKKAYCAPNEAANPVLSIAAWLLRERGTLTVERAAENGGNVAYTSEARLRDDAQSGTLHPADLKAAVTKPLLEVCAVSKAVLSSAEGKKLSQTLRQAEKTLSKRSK

[10] = molecular target: T4, Tyrosyl-tRNA synthetase, putative (Trypanosoma cruzi (strain CL Brener)); test: Trypanosoma cruzi tyrosyl tRNA synthetase (TcYRS) SOP; assay type: functional; settings: 30 µM
[11] = molecular target: Chromo domain-containing protein 1 (Saccharomyces cerevisiae (strain ATCC 204508 / S288c) (Baker's yeast)) (UniProt P32657); test: ScCHD-1 Enzyme Inhibition Assay; assay type: functional; settings: 30 µM; also: in the data most compounds retested in dose-response had high values
Sequence of Chromo domain-containing protein 1 (Saccharomyces cerevisiae (strain ATCC 204508 / S288c) (Baker's yeast)) (P32657 whole entry, the tested form may be a part): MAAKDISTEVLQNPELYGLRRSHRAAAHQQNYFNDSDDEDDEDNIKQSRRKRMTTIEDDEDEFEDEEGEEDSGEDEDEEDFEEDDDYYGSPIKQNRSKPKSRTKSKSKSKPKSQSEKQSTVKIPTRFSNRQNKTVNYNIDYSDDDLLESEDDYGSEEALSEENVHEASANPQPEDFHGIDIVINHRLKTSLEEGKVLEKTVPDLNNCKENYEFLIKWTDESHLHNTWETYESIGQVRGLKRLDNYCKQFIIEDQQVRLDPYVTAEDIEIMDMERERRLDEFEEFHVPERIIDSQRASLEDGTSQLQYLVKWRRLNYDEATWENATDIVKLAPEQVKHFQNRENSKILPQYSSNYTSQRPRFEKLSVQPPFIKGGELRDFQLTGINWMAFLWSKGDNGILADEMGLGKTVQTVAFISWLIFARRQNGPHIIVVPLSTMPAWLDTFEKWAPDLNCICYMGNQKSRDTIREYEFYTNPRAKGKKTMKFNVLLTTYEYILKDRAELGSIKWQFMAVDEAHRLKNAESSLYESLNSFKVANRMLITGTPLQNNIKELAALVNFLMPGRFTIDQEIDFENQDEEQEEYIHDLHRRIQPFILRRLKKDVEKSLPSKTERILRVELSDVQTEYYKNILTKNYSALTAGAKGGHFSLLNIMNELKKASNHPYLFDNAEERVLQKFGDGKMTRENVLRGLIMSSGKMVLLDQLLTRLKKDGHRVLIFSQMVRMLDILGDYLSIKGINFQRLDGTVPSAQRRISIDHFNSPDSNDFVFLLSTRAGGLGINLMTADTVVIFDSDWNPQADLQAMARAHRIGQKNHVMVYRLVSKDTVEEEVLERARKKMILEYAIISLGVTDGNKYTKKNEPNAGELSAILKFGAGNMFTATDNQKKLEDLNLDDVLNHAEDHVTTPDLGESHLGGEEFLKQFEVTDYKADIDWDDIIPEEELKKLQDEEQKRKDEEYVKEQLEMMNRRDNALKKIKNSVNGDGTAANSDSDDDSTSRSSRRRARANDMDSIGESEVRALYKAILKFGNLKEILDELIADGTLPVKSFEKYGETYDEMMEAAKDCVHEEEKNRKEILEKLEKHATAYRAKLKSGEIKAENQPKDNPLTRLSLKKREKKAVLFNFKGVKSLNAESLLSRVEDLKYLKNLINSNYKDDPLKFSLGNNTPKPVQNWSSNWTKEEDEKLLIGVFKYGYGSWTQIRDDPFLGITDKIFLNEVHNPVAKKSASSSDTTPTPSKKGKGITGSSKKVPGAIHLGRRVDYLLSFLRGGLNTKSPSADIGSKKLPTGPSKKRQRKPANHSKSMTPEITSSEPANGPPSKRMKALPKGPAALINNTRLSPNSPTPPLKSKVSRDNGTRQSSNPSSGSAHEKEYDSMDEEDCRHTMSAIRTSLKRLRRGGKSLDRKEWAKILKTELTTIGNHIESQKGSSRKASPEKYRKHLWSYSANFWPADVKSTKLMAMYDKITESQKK

Sequence of Sialic acid-binding Ig-like lectin 9 (Homo sapiens) (Q9Y336 whole entry): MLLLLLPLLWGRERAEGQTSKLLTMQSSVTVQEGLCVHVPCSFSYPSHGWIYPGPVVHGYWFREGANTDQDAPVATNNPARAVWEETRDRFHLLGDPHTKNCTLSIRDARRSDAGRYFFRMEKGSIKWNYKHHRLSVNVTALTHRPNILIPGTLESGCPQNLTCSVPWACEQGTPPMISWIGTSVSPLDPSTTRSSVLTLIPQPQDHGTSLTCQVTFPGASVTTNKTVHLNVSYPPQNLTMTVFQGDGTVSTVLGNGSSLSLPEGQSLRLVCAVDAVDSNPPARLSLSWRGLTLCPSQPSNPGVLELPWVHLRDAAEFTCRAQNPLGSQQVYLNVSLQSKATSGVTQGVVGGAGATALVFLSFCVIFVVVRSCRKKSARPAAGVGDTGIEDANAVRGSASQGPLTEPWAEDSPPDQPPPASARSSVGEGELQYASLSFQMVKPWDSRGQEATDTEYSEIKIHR
Sequence of Protein translocase subunit SecA (Escherichia coli (strain K12)) (P10408 whole entry): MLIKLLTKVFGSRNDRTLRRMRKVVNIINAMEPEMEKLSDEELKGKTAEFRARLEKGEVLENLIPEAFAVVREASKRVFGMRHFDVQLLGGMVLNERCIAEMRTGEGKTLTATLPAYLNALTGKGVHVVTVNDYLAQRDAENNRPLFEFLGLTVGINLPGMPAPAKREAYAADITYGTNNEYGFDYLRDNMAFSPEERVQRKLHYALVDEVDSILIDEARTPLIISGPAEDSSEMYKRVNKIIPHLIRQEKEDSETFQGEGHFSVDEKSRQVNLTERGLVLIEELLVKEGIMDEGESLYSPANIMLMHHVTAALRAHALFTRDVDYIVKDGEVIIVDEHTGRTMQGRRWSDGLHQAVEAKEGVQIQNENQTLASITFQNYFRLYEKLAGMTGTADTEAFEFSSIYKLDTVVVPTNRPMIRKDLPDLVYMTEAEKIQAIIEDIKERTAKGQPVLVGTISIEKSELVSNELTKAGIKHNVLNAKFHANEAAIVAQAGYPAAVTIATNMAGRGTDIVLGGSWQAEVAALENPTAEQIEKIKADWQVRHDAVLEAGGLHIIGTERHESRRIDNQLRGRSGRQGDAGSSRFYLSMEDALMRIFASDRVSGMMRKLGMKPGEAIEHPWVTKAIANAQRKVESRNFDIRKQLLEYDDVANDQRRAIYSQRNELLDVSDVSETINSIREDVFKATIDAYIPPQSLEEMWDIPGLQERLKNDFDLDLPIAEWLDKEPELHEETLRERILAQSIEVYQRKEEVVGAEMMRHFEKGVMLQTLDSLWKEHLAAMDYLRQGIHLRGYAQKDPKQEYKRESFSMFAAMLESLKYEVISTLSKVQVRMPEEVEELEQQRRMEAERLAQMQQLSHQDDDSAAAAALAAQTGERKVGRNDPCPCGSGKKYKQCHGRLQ

| Compound | Percent Effect [1] [%] | Percent Effect [2] [%] | Percent Effect [3] [%] | Percent Effect [4] [%] | Percent Effect [5] [%] | Percent Effect [6] [%] | Percent Effect [7] [%] | Percent Effect [8] [%] | Percent Effect [9] [%] | Percent Effect [10] [%] | Percent Effect [11] [%] |
| --- | --- | --- | --- | --- | --- | --- | --- | --- | --- | --- | --- |
| CNCC(=O)N1CCC(c2ccnc(Nc3ccc(C)cn3)n2)C1 (configuration not stated) | -7.25 | 17.6 | 1.51 | 1.04 | 2.37 | -4.87 | 17.9 | -13.7 | 8.6 | 19.5 | -16.1 |
| CC(Cc1ccco1)NC(=O)Nc1ccc(S(C)(=O)=O)nc1 (configuration not stated) | -4.47 | 18.4 | -6.45 | -1.24 | 4.13 | -0.383 | 9.52 | 21.8 | 9.31 | 19.5 | -12.4 |
| COc1ccc(C)cc1CN(C)Cc1nc2c(cnn2C)c(=O)[nH]1 | -1.35 | 18.4 | 1.85 | 2.21 | 2.52 | -4.32 | 7.02 | 7.09 | 9.36 | 23.5 | -5.71 |
| O=C(CCc1ccccc1)N1CCn2cc(CN3CCCC3)nc2C1 | 0.2 | 5.2 | -2.41 | 2.78 | -1.08 | -3.23 | 11.8 | 7.71 | 12.7 | 16.7 | -2.74 |
| CN1CCC(NC(=O)NCCNc2ccccn2)CC1 | -2.67 | 16.2 | -6.97 | 16.2 | 4.92 | 3.14 | 16.5 | 5.52 | 3.96 | 15.8 | -6.11 |
| Cn1nc(C(=O)N2CCCCC2c2nc3cc(F)ccc3[nH]2)ccc1=O (configuration not stated) | -6.48 | 15.3 | -16.2 | 39.4 | 10.6 | 3.97 | 9.82 | -6.87 | 2.1 | 17.9 | -10.9 |
| Cc1cc(C)c2nc(CN3CCCC(c4cc[nH]n4)C3)cc(O)c2c1 (configuration not stated) | -1.83 | 0 | 3.31 | -3.01 | -3.28 | 0 | 8.62 | 23.3 | 3.7 | 14.6 | -5.03 |
| CCOCC(=O)N1CCC(Oc2ccc(Cl)cn2)CC1 | -0.654 | 7.79 | 2.32 | 8.91 | -0.888 | 4.52 | 25.9 | 21.4 | 8.47 | 8.97 | -8.06 |
| O=C(NCCNc1ncccn1)C1CCN(CC(F)(F)F)CC1 | -4.28 | 18.9 | 5.29 | 1.52 | -6.51 | 0.802 | 18.9 | 20.5 | 7.39 | 11.1 | -4.74 |
| Cc1nc(C)n(C2CCCN(C(=O)c3ccc(F)cc3F)C2)n1 (configuration not stated) | -3.45 | 0 | 0.572 | -0.68 | 2.73 | 24.6 | 11.2 | -8.13 | 9.9 | 18.3 | -7.11 |
| NC(=O)C1CCN(C(=O)c2cccc(CN3CCOCC3)c2)CC1 | -0.727 | 6.94 | 4.41 | 25.6 | 4.57 | 2.21 | 0.702 | -3.07 | 1.05 | 0 | 79 |
| Cc1cc(N2CCN(Cc3nccn3C)CC2)cc(C)n1 | -3.69 | 1.39 | -5.16 | -5.41 | -5.93 | -0.883 | 12.1 | -10.6 | 0 | -2.56 | -1.23 |
| COC[C@@]12CCO[C@@H]1CCN(C(=O)Cc1ccccc1F)C2 | 0.597 | 19.2 | -6.38 | 8.82 | -0.595 | -3.19 | 12.2 | 5.78 | 8.33 | 11.1 | -3.06 |
| NC(=O)c1cccc(CC2CCN(C(=O)CO)C2)c1 (configuration not stated) | -1.68 | 19.2 | 10.3 | 10.6 | 3.33 | -0.909 | 15.4 | 2.47 | 4.3 | 17.5 | -3.86 |
| Cc1ccc(-c2noc(CN3CCOC(CN(C)C)C3)n2)cc1F (configuration not stated) | -2.58 | -8.11 | -2.88 | 2.97 | -3.99 | -4.25 | -0.539 | 20.6 | 1.98 | -1.22 | 2.19 |
| Cc1ccc(C)c(C(=O)CN2C(=O)c3ccccc3CS2(=O)=O)c1 | -0.543 | -2.7 | -3.5 | 9.17 | 5.79 | 0 | 18.1 | 12 | -36.5 | -41.5 | 22.1 |
| CCCOc1cc(C)ccc1NC(=O)NCCC(=O)N(C)C | -4.1 | 13.7 | -1.53 | -3 | -3.33 | 4.09 | 20.6 | 10.2 | 6.45 | 15 | -2.56 |
| COc1ccc(OCC(=O)NC(C)c2ccc(F)cc2)c(C(=O)O)c1 (configuration not stated) | -5.45 | 5.41 | 1.14 | 2.91 | 2.05 | 5.21 | 0.944 | -0.568 | 4.3 | 13.6 | -5.02 |
| COc1cccc2c1ccn2CC(=O)N[C@@H](CCSC)C(=O)O | 1.36 | -1.33 | -55.8 | 3.95 | -0.197 | -7.57 | 11.5 | -11.4 | 4.23 | -30.8 | -0.515 |
| CCO[C@@H]1CCN(C(=O)c2cscn2)[C@@H]1Cc1cnn(C)c1 | -1.12 | 0 | 9.65 | 4.98 | -5.12 | 2.1 | -1.15 | 1.8 | 2.13 | 3.85 | 1.69 |
| c1ccc(-c2ncc(CNC3CCc4ncnn4C3)cn2)cc1 (configuration not stated) | -5 | 8.86 | 6.48 | -1.35 | -1.33 | 9.25 | 3.26 | -3.68 | 7.29 | 10.1 | -13.8 |
| COCCC(=O)N1CC2(CCN(Cc3cccc(Cl)c3)CC2)C1 | -1.79 | 5.33 | 5.28 | 2.57 | -7.09 | 3.03 | 10.8 | 6 | 4.25 | 11.5 | -4.02 |
